Activity calls are given as the source filed them. Calls follow the shape of the dose curve; as a rule, active = well fitted inhibition curve with a large enough effect; inactive = flat fitted curve, though single readings scatter. Square brackets hold non-standard residues; d marks the D form. Peptide text beside a SMILES is read from it. * marks the point of attachment. Dolaproine = CO[C@@H]([C@@H]1CCCN1)[C@@H](C)C(=O)O; Dil = CC[C@H](C)[C@H](NC)[C@@H](CC(=O)O)OC; NMe2Val = CC(C)[C@@H](C(=O)*)N(C)C; X1 = C[C@@H](N*)[C@@H](O)c1ccccc1; NMeV = CN[C@H](C(=O)O)C(C)C
Assay: Identification of antibody-drug conjugate (ADC) payloads which are substrates of ATP-binding cassette drug efflux transporters: ABCB1-HeLa-KB-8-5-11 cell line with tariquidar
Conditions: KB-8-5-11 (P-gp) + tariquidar, viability, CellTiter-Glo, 48 h
Text: Antibody-drug conjugates (ADCs) feature an antibody recognizing a specific protein joined to a potent toxic payload. Numerous antibody-drug conjugates have received FDA approval; however, clinical resistance arises. Resistance mechanisms include decreased expression or mutation of the antibody target, impaired payload release, or increased expression of ATP-binding cassette (ABC) efflux transporters associated with multidrug resistance. We therefore sought to characterize the interaction of ABC multidrug transporters with ADC payloads. We performed a high-throughput screen with 27 common ADC payloads using cells lines expressing ABC transporters P-glycoprotein (P-gp, encoded by ABCB1) or ABCG2 (encoded by ABCG2). Confirmatory assays were also performed using cells transfected to express P-gp, ABCG2, or MRP1 (encoded by ABCC1). Several commonly used ADC payloads were substrates of P-gp, including calicheamicin gamma1, monomethyl auristatin E, DM1, and DM4. All the pyrrolobenzodiazepines tested - SJG136, SGD-1882, SG2057, and SG3199 - were substrates of P-gp, ABCG2, and MRP1. […] These findings highlight the risk of transporter-mediated resistance with certain ADC payloads and underscore the importance of selecting payloads that evade ABC transporter recognition in future ADC development.
HEK-293 cells were transfected with empty vector (pcDNA) or vector containing the human ABCB1 (MDR-19), ABCG2 (R-5), or ABCC1 gene (MRP1) and were maintained in EMEM with 2 mg/mL G418 added to maintain transporter expression. The HeLa derivative KB-3-1 and the P-gp overexpressing KB-8-5-11 subline were maintained in DMEM; KB-8-5-11 additionally received 100 ng/mL colchicine. H460 parental cells were obtained from the Division of Cancer Treatment and Diagnosis Tumor Repository, National Cancer Institute at Frederick, MD and were cultured in RPMI. The ABCG2 expressing subline H460 MX20 was generated by selecting H460 cells in 20 nM mitoxantrone. Media in all cases was supplemented with 10% FBS and 1% penicillin-streptomycin. We explored 27 common ADC payloads, in two orthogonal, paired cell line sets-a drug selected and transfected set for each transporter--to identify substrates of the ABC transporters P-gp and ABCG2. Compounds were sourced from Levena Biopharma (San Diego, CA), Selleck Chem (Houston, TX), ChemieTek (Indianapolis, IN), or Microsource Discovery Systems (Gaylordsville, CT). Screening was performed as previously described. Briefly, cells were plated at a density of 500 cells/well in 1536 well plates with compounds added using a 1536-head pin tool (Kalypsys, San Diego CA). Cells were incubated with cytotoxic drugs and processed with CellTiter Glo reagent (Promega, Madison, WI) to determine viability after 48 hours. P-gp substrates were identified by comparing compound activity between paired sets of low-expressing (sensitive) and over-expressing (resistant) cell lines.

Structure (SMILES)	Potency
CC[C@H](C)[C@@H]([C@@H](CC(=O)N1CCC[C@H]1[C@H](OC)[C@@H](C)C(=O)N[C@@H](Cc1ccccc1)C(=O)O)OC)N(C)C(=O)[C@@H](NC(=O)[C@H](C(C)C)N(C)C)C(C)C (NMe2Val-V[Dil][Dolaproine]F-OH)	18.8 nM (active)
COc1cccc2c1C(=O)c1c(O)c3c(c(O)c1C2=O)C[C@@](O)(C(=O)CO)CC3OC1CC(N2CCOC(OC)C2)C(O)C(C)O1 (some centres not stated)	10.6 nM (active)
CC[C@H](C)[C@@H]([C@@H](CC(=O)N1CCC[C@H]1[C@H](OC)[C@@H](C)C(=O)N[C@H](C)[C@@H](O)c1ccccc1)OC)N(C)C(=O)[C@@H](NC(=O)[C@H](C(C)C)N(C)C)C(C)C	0.2 nM (active)
CC[C@H](C)[C@@H]([C@@H](CC(=O)N1CCC[C@H]1[C@H](OC)[C@@H](C)C(=O)N[C@H](C)[C@@H](O)c1ccccc1)OC)N(C)C(=O)[C@@H](NC(=O)[C@@H](NC)C(C)C)C(C)C (H-[NMeV]V[Dil][Dolaproine]-X1)	0.2 nM (active)
CC[C@H](C)[C@@H]1NC(=O)CNC(=O)[C@H]2Cc3c([nH]c4cc(O)ccc34)S(=O)C[C@H](NC(=O)CNC1=O)C(=O)N[C@@H](CC(N)=O)C(=O)N1C[C@H](O)C[C@H]1C(=O)N[C@@H]([C@@H](C)[C@@H](O)CO)C(=O)N2 (some centres not stated)	4200 nM (active)
CC[C@@]1(O)C(=O)OCc2c1cc1n(c2=O)Cc2cc3ccccc3nc2-1	375 nM (active)
COc1cc2cc(c1Cl)N(C)C(=O)C[C@H](OC(=O)C(C)C)[C@]1(C)O[C@H]1[C@H](C)[C@@H]1C[C@@](O)(NC(=O)O1)[C@H](OC)C=CC=C(C)C2	0.1 nM (active)

Reference: PubChem BioAssay AID2202239 (National Center for Advancing Translational Sciences (NCATS), 2025)
